Hits are enriched below; roughly 7.9% of the tested compounds scored in any of these assays.
MCF10A rerep – DNA re-replication induction in MCF 10a cells; MCF 10A DNA re-replication, Hoechst nuclear intensity, 48 h; Potency, µM (series often up to 46.1 µM), most hits filed as activators; actives 2.9% (n = 350,000); AID 624296; also: nearly all actives have a fitted effect of over 50% in size
HT1080 IDH1KD tx – HT-1080 IDH1 knockdown cell toxicity (counter line); HT-1080 IDH1 knockdown viability, ATP luminescence, 48 h; AID 686971; actives 2% (n = 360,000); Potency, µM (titrated, usually from 46.1 µM), usual class: cytotoxic
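Viability of IDH1-knockdown HT-1080 fibrosarcoma cells was assessed by CellTiter-Glo after 48 h at 37 °C with titrated compound; concentration-effect curves were classified by fit quality and response size.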
KB-3-1 cytotox – kills parental KB-3-1 adenocarcinoma cells | KB-3-1 viability, CellTiter-Glo ATP luminescence, 72 h | AID 1347075 | actives 1.4% (n = 400,000) | Potency, µM (top dose mostly 46.1 µM), most hits filed as cytotoxic; also: nearly all actives have a fitted effect of over 60% in size
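Luminescent ATP read-out (CellTiter-Glo) measures survival of drug-naive KB-3-1 cells after 72 h compound exposure at 37 °C. Titration series was screened from lowest to highest concentration, with DMSO vehicle plates as background controls.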
KB-V1 cytotox – kills drug-selected multidrug resistant KB-V1 cells; KB-V1 MDR cells viability, CellTiter-Glo, 72 h; actives 3.4% (n = 400,000); AID 1347076; Potency, µM (series often up to 46.1 µM), actives largely listed as cytotoxic; also: nearly all actives have a fitted effect of over 60% in size
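Cytotoxicity toward P-gp-expressing KB-V1 cells was determined as loss of CellTiter-Glo luminescence after 72 h at 37 degrees C. Compounds were tested in quantitative HTS format across a concentration range, with curves fitted to normalized data.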
HT1080NT lethal – kills 2HG-producing HT-1080-NT fibrosarcoma cells | HT-1080-NT fibrosarcoma viability, CellTiter-Glo ATP luminescence, 48 h | Potency, µM (titrated, usually from 46.1 µM), hits mostly cytotoxic | actives 1.6% (n = 360,000) | AID 686970;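 also: NT is the 2HG producing partner of a matched IDH1 knockdown line; nearly all actives have a fitted effect of over 55% in size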
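Viability by CellTiter-Glo luminescence after 48 h compound exposure at 37C of HT-1080-NT cells (750/well, RPMI, 5% FBS). % activity scaled between DMSO wells and medium-only wells, then curve-fitted and categorized by curve class.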
SW480 rerep – inducers of DNA re-replication in SW480 colon cancer cells. SW480 DNA re-replication, Hoechst DNA content imaging, 48 h. Potency, µM (series often up to 46.1 µM), most hits filed as activators. actives 1.8% (n = 340,000); also: nearly all actives have a fitted effect of over 55% in size
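Compounds, transferred as 23 nL by pin tool, were incubated with cells for 48 hr; DNA content per nucleus was then quantified by Hoechst staining and fluorescence plate imaging.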
Large screens that a line does not name were inactive. Calls follow the shape of the dose curve; as a rule, active = well fitted curve in the direction sought with a large enough effect; inconclusive = small, poorly fitted or top-dose-only effect, or another doubt; inactive = no such curve, though single readings can be large; an effect the other way counts as inactive or inconclusive.

Nc1nc(NCc2ccco2)nc(Nc2ccccc2)c1[N+](=O)[O-]	KB-V1 cytotox inconclusive
NC(=O)Cn1cc(/C=N\NS(=O)(=O)c2ccc(Cl)cc2)c2ccccc21	none
CCOC(=O)c1c(NC(=O)COc2ccccc2C#N)sc2c1CC(C)(C)NC2(C)C	MCF10A rerep inconclusive, KB-3-1 cytotox inconclusive, KB-V1 cytotox inconclusive, SW480 rerep 18.4µM
CCCNS(=O)(=O)c1ccc(CCC(=O)N2CCOCC2)cc1	none
CN(C)CCCN(C(=O)c1ccc(S(=O)(=O)N2CCCC2)cc1)c1nc2ccc(Br)cc2s1	HT1080 IDH1KD tx 23µM, KB-3-1 cytotox inconclusive, HT1080NT lethal 21µM
Cn1c(=O)c2c(ncn2Cc2cccc(Cl)c2)n(C)c1=O	KB-3-1 cytotox inconclusive, KB-V1 cytotox inconclusive, HT1080NT lethal inconclusive
N#Cc1c(NC(=O)CSc2ncn(-c3ccccc3)n2)sc2c1CCCC2	MCF10A rerep inconclusive
CCc1ccc2nc(NC(=O)c3cc(C)on3)sc2c1	MCF10A rerep 6.51µM, HT1080 IDH1KD tx 6.51µM, KB-3-1 cytotox 7.31µM, KB-V1 cytotox 8.2µM, HT1080NT lethal 9.2µM, SW480 rerep 6.51µM
COc1ccc(C(=O)C(=NNc2ccccc2)c2ccc(OC)cc2)cc1	none
COc1ccc(-c2oc(=O)c3cc(OC)c(OC)cc3c2C#CCCO)cc1	SW480 rerep inconclusive
OC(c1cccc(F)c1)c1ncc(-c2ccc(Oc3ccccc3)cc2)[nH]1 (stereo unspecified)	HT1080 IDH1KD tx inconclusive, HT1080NT lethal 16.4µM (no result: MCF10A rerep, SW480 rerep)
COc1ccc(-c2cnnc(N/N=C/c3ccc(O)c(OC)c3)n2)cc1	MCF10A rerep 14.6µM, HT1080 IDH1KD tx 5.17µM, KB-3-1 cytotox 4.11µM, KB-V1 cytotox 5.8µM, HT1080NT lethal inconclusive, SW480 rerep 16.4µM
O=C(O)CCC(=O)N1CCN(c2nc(-c3ccccc3)c3ccccc3n2)CC1	MCF10A rerep 21µM
O=C(CSc1ncccn1)N1CCN(C(c2ccccc2)c2ccccc2)CC1	KB-V1 cytotox 18.4µM, HT1080NT lethal inconclusive
Cc1ccc(S(=O)(=O)c2c(N)n(/N=C/c3ccco3)c3nc4ccccc4nc23)cc1	MCF10A rerep inconclusive
COc1ccccc1NC(CC(=O)c1ccccc1)C(=O)OCC(=O)c1ccc(C)cc1 (stereo unspecified)	MCF10A rerep inconclusive, SW480 rerep inconclusive
O=C1CCCc2nc(N3CCN(Cc4ccccc4)CC3)ncc21	KB-V1 cytotox 21µM
CCOC(=O)N1CCC(NC(=S)Nc2ccc3nc(N4CCN(CC)CC4)cc(C)c3c2)CC1	HT1080 IDH1KD tx inconclusive, KB-3-1 cytotox inconclusive, HT1080NT lethal inconclusive, SW480 rerep inconclusive
N/N=C/C(=N\Nc1ccc(Cl)cc1)C(=O)c1ccncc1	HT1080 IDH1KD tx inconclusive, HT1080NT lethal inconclusive, SW480 rerep 10µM
COc1ccc(-c2cnc3c(-c4ccc(F)cc4)cnn3c2N)cc1	SW480 rerep inconclusive
COc1ccc(N2CCN(CCCNC(=O)C3(S(=O)(=O)c4ccc(Cl)cc4)CC3)CC2)cc1	KB-V1 cytotox 9.2µM
CCCNC(=O)c1nnsc1S(=O)c1ccc(Cl)cc1 (stereo unspecified)	MCF10A rerep 3.3µM, HT1080 IDH1KD tx 16µM, KB-3-1 cytotox inconclusive, HT1080NT lethal 18µM, SW480 rerep 23µM
Cc1cccc(NC(=S)N(CCCN2CCCC2)Cc2cccn2Cc2ccc(Cl)cc2)c1	MCF10A rerep inconclusive, HT1080 IDH1KD tx inconclusive, KB-3-1 cytotox inconclusive, KB-V1 cytotox inconclusive, HT1080NT lethal 13µM
CCCNC(=O)COc1ccccc1[N+](=O)[O-]	none
CCN(CC)c1ccc(S(=O)(=O)N2CCOCC2)cc1NC(=O)Cn1nc(C)c([N+](=O)[O-])c1C	none
Cc1ccc([C@H]2C[C@@H](n3cc(C4CC4)nn3)[C@H](O)CN2CC2CCCCC2)cc1	KB-3-1 cytotox 20.6µM, KB-V1 cytotox inconclusive (no result: MCF10A rerep, SW480 rerep)
COc1cc(/C=N/O)cc(Br)c1OC	none
Cc1sc2nc(CN3CCOCC3)nc(NS(=O)(=O)c3ccc4c(c3)OCCO4)c2c1C	none
COc1cc(-c2nc(-c3ccc(NC(=O)c4ccc(Br)o4)cc3)no2)cc(OC)c1OC	MCF10A rerep 5.2µM, HT1080 IDH1KD tx inconclusive, KB-V1 cytotox inconclusive, HT1080NT lethal inconclusive
COc1ccc(CCn2c(N)c(C(=O)NCc3ccco3)c3nc4ccccc4nc32)cc1	MCF10A rerep inconclusive, HT1080 IDH1KD tx inconclusive, KB-3-1 cytotox 7.3µM, KB-V1 cytotox 6.5µM, HT1080NT lethal inconclusive, SW480 rerep inconclusive
CCOC(=O)C1CCCN(C(=O)c2cccc(NC(=O)c3nsc4ccccc34)c2)C1 (stereo unspecified)	none (no result: MCF10A rerep, HT1080 IDH1KD tx, HT1080NT lethal, SW480 rerep)
COc1ccc(C(NC(=O)CNC(C)=O)C(=O)Nc2ccc(C(C)C)cc2)cc1 (stereo unspecified)	MCF10A rerep inconclusive, KB-V1 cytotox inconclusive
CC(C)C(=O)NC(=S)Nc1ccc(S(=O)(=O)Nc2ccccc2)cc1	MCF10A rerep inconclusive, KB-V1 cytotox 23µM, SW480 rerep inconclusive
CCC(C)NC(=O)CCSc1nc(-c2ccc3c(c2)OCO3)cc(C(F)(F)F)n1 (stereo unspecified)	none (no result: MCF10A rerep, HT1080 IDH1KD tx, HT1080NT lethal, SW480 rerep)
COc1cc(NC(=O)c2cc(-c3cccs3)on2)cc(OC)c1OC	MCF10A rerep inconclusive, KB-3-1 cytotox inconclusive, KB-V1 cytotox 6.5µM, SW480 rerep inconclusive
Cn1c(-c2ccc(F)cc2)cc2onc(-c3c(F)cccc3Cl)c2c1=O	MCF10A rerep 2.31µM
COc1cccc(/C=C/c2nc(C#N)c(N(C)Cc3ccccc3)o2)c1	none (no result: MCF10A rerep, HT1080 IDH1KD tx, HT1080NT lethal, SW480 rerep)
O=C(Cc1ccc(Cl)cc1)NCCN1CCCC1	none
CC(=O)N1CCN(CCS(=O)(=O)c2cc(Cl)ccc2Cl)CC1	MCF10A rerep 15µM, SW480 rerep inconclusive
O=C1CC(Nc2ccc(N3CCOCC3)cc2)C(=O)N1c1ccccc1 (stereo unspecified)	MCF10A rerep 8.2µM, SW480 rerep inconclusive
CCC(=O)OC1(C#CCOc2ccc(OC)cc2)CCN(C)CC1	none
CC1CC(NC(=O)c2cc3c(=O)n4ccccc4nc3n2C)CC(C)(C)C1 (stereo unspecified)	MCF10A rerep 10µM, KB-V1 cytotox inconclusive, SW480 rerep 10µM
CCOC(=O)c1sc(NC(=O)c2cc(-c3ccc(C)cc3)nc3ccccc23)c(C#N)c1C	MCF10A rerep inconclusive, HT1080 IDH1KD tx inconclusive, KB-3-1 cytotox inconclusive, KB-V1 cytotox 3.3µM, HT1080NT lethal 16µM
CCS(=O)(=O)N1CCN=C1SC(C)c1ccccc1 (stereo unspecified)	none
COc1cc(/C=N/NC(=O)c2ccc(CN3c4cccc5cccc(c45)S3(=O)=O)cc2)cc(OC)c1O	MCF10A rerep 16µM
CNc1c(NS(=O)(=O)c2ccc(F)cc2)c(=O)oc2ccccc12	none

Screening data as filed in PubChem BioAssay.
